These results are taken from a collection of fitness landscapes (doi:10.1016/j.celrep.2020.107928).

The chains are these.
B1: Caulobacter ParB omega fusion; a variant is named by its letters at X, in order, B8GW30 (parent)
chain: MESVVVGEPGMSEGRRGLGRGLSALLGEVDAAPAQAPGEQLGGSREAPIEILQRNPDQPRRTFREEDLEDLSNSIREKGVLQPILVRPSPDTAGEYQIVAGERAWRAAQRAGLKTVPIMVRELDDLAVLEIGIIENVQRADLNVLEEALSYKVLMEKFERTQENIAQTIGKSXSHVANXMRLLXLPDEVQSYLVSGELTAXHARAIAAAADPVALAKQIIEGGLSVRETEALARKAPNLSAGKSKGGRPPRVKDTDTQALESDLSSVLGLDVSIDHRGSTGTLTITYATLEQLDDLCNRLTRGI

In all, about 81,000 sequences were measured (“one-hybrid fitness for binding parS DNA”: median about -0.17, highest 2% from about 0.51 on). The sample holds the highest values, similar sequences and a random draw of the others, so the mix is not that of the screen.

In this experiment the parent is B1. As to the kind of experiment: one-hybrid fitness for binding parS DNA (scaled: cognate 1, non-cognate 0); higher = stronger binding. The settings on record: with parS DNA site. Put shortly: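 The reporter was HIS3, with the binding site 19 bp from the promoter, in E. coli USO used for bacterial one-hybrid selection of Caulobacter ParB libraries with four specificity codons randomised. Growth was on M9 lacking histidine, with 0.1 mM IPTG and 5 mM 3-AT, for 48 hours at 37°C. Illumina sequencing covered plasmids before and after selection; three replicate libraries were pooled and variants with under 10 reads dropped. A fitness score is the log change in variant-to-wild-type read ratio, rescaled to the cognate and non-cognate references.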
Consider SLYE, for which the “one-hybrid fitness for binding parS DNA” value was at most 0.2.

Turning to NVQI, the “one-hybrid fitness for binding parS DNA” value was at most 0.2.

For the variant QQQV, the “one-hybrid fitness for binding parS DNA” value is at most 0.2.

WSWS: the “one-hybrid fitness for binding parS DNA” value is at most 0.2.

QFTQ: the “one-hybrid fitness for binding parS DNA” value was at most 0.2.

As to VLWE, the “one-hybrid fitness for binding parS DNA” value is at most 0.2.

For PVLP, the “one-hybrid fitness for binding parS DNA” value is at most 0.2.

With RYNH, the “one-hybrid fitness for binding parS DNA” value was at most 0.2.

In the case of RYNS, the “one-hybrid fitness for binding parS DNA” value turned out to be 0.872.

For RYND, the “one-hybrid fitness for binding parS DNA” value is 0.213.

Take RYDD: the “one-hybrid fitness for binding parS DNA” value is at most 0.2.

Turning to RYDN, the “one-hybrid fitness for binding parS DNA” value was determined as 0.407.

In the case of RYDS, the “one-hybrid fitness for binding parS DNA” value turned out to be 0.987.

Take EDLC: the “one-hybrid fitness for binding parS DNA” value is at most 0.2.

Turning to ANQD, the “one-hybrid fitness for binding parS DNA” value is at most 0.2.

In the case of TARG, the “one-hybrid fitness for binding parS DNA” value is at most 0.2.

With KMSG, the “one-hybrid fitness for binding parS DNA” value was at most 0.2.

In the case of RYEF, the “one-hybrid fitness for binding parS DNA” value stood at 0.236.

Take RYEM: the “one-hybrid fitness for binding parS DNA” value was found to be 0.275.

For the variant RYET, the “one-hybrid fitness for binding parS DNA” value is 0.772.

For the variant RYED, the “one-hybrid fitness for binding parS DNA” value was at most 0.2.

Turning to RYEY, the “one-hybrid fitness for binding parS DNA” value came out at 0.434.

As for RYEG, the “one-hybrid fitness for binding parS DNA” value was 0.901.

Take RYEN: the “one-hybrid fitness for binding parS DNA” value amounted to 0.348.

In the case of RYEK, the “one-hybrid fitness for binding parS DNA” value is at most 0.2.

For RYEC, the “one-hybrid fitness for binding parS DNA” value stood at 0.926.

On to RYEH, for which the “one-hybrid fitness for binding parS DNA” value was at most 0.2.

In the case of RYES, the “one-hybrid fitness for binding parS DNA” value was found to be 0.975.

On to RYEP, for which the “one-hybrid fitness for binding parS DNA” value is at most 0.2.

Consider PNCQ, for which the “one-hybrid fitness for binding parS DNA” value was at most 0.2.

Consider QNHC, for which the “one-hybrid fitness for binding parS DNA” value is at most 0.2.

Take RNEA: the “one-hybrid fitness for binding parS DNA” value is 0.253.

As to CLSL, the “one-hybrid fitness for binding parS DNA” value is at most 0.2.

For SSKF, the “one-hybrid fitness for binding parS DNA” value is at most 0.2.

Take VNMC: the “one-hybrid fitness for binding parS DNA” value was at most 0.2.

As for RMFC, the “one-hybrid fitness for binding parS DNA” value worked out at 0.966.

With RMFN, the “one-hybrid fitness for binding parS DNA” value turned out to be 0.459.

On to RMAF, for which the “one-hybrid fitness for binding parS DNA” value worked out at 0.253.

Turning to RMAC, the “one-hybrid fitness for binding parS DNA” value turned out to be 0.994.

With RMFR, the “one-hybrid fitness for binding parS DNA” value is at most 0.2.

As for RMAK, the “one-hybrid fitness for binding parS DNA” value was at most 0.2.

On to MTRT, for which the “one-hybrid fitness for binding parS DNA” value is at most 0.2.

For the variant LSYV, the “one-hybrid fitness for binding parS DNA” value is at most 0.2.

For LACS, the “one-hybrid fitness for binding parS DNA” value was at most 0.2.

Take RKNH: the “one-hybrid fitness for binding parS DNA” value is at most 0.2.

In the case of RKDD, the “one-hybrid fitness for binding parS DNA” value is at most 0.2.

Consider RKDP, for which the “one-hybrid fitness for binding parS DNA” value is at most 0.2.

RKNS: the “one-hybrid fitness for binding parS DNA” value is 0.766.

For the variant RKDS, the “one-hybrid fitness for binding parS DNA” value was determined as 0.886.

Take RKNN: the “one-hybrid fitness for binding parS DNA” value turned out to be 0.327.

In the case of QQTE, the “one-hybrid fitness for binding parS DNA” value was at most 0.2.

As to TVLW, the “one-hybrid fitness for binding parS DNA” value was at most 0.2.

Regarding QYWT, the “one-hybrid fitness for binding parS DNA” value was at most 0.2.

On to AHYS, for which the “one-hybrid fitness for binding parS DNA” value is at most 0.2.

Consider RWAH, for which the “one-hybrid fitness for binding parS DNA” value is at most 0.2.

Consider RWFC, for which the “one-hybrid fitness for binding parS DNA” value came out at 0.6.

For the variant RWAC, the “one-hybrid fitness for binding parS DNA” value turned out to be 0.721.

As for RWFM, the “one-hybrid fitness for binding parS DNA” value is at most 0.2.

As to RWFR, the “one-hybrid fitness for binding parS DNA” value is at most 0.2.

In the case of RWAP, the “one-hybrid fitness for binding parS DNA” value is at most 0.2.

Consider HYMG, for which the “one-hybrid fitness for binding parS DNA” value is at most 0.2.

For the variant CCLT, the “one-hybrid fitness for binding parS DNA” value is at most 0.2.

Regarding HCNG, the “one-hybrid fitness for binding parS DNA” value is at most 0.2.

On to RVAP, for which the “one-hybrid fitness for binding parS DNA” value was at most 0.2.

In the case of RVFF, the “one-hybrid fitness for binding parS DNA” value was found to be 0.303.

As for RVAD, the “one-hybrid fitness for binding parS DNA” value is at most 0.2.

Consider RVAC, for which the “one-hybrid fitness for binding parS DNA” value was 0.982.

For RVFR, the “one-hybrid fitness for binding parS DNA” value is at most 0.2.

Regarding RVFC, the “one-hybrid fitness for binding parS DNA” value was found to be 0.972.

For YKSS, the “one-hybrid fitness for binding parS DNA” value was at most 0.2.

As to DLKY, the “one-hybrid fitness for binding parS DNA” value was at most 0.2.

Turning to KPVK, the “one-hybrid fitness for binding parS DNA” value is at most 0.2.

Consider RTRF, for which the “one-hybrid fitness for binding parS DNA” value came to 0.627.

On to RTDF, for which the “one-hybrid fitness for binding parS DNA” value is at most 0.2.

Take RTYF: the “one-hybrid fitness for binding parS DNA” value turned out to be 0.259.

On to RTKF, for which the “one-hybrid fitness for binding parS DNA” value came out at 0.734.

Consider RTVF, for which the “one-hybrid fitness for binding parS DNA” value is at most 0.2.

Take RCKF: the “one-hybrid fitness for binding parS DNA” value was 0.541.

As for RSKF, the “one-hybrid fitness for binding parS DNA” value was 0.35.

For the variant RPKF, the “one-hybrid fitness for binding parS DNA” value was at most 0.2.

For the variant RWHR, the “one-hybrid fitness for binding parS DNA” value was at most 0.2.

For RPGM, the “one-hybrid fitness for binding parS DNA” value is at most 0.2.

As to VKLS, the “one-hybrid fitness for binding parS DNA” value was at most 0.2.

For EMNC, the “one-hybrid fitness for binding parS DNA” value was at most 0.2.
